# Results from PMC5540273 (PLoS ONE, 2017).
# Tested on: FLT4
# Settings: concentration: 1 μM, replicates: in singlicate; n = 1
# 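Note: KINOMEscan kinase panel screen.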
row,SMILES,%Inh [%]
1,Fc1ccc(-c2ncn(CCCN3CCOCC3)c2-c2cccnc2)cc1 [SB-211743],0
2,COc1cc2ncn(-c3cc(OCc4sccc4Cl)c(C(N)=O)s3)c2cc1OC [GSK448459],67
3,Cl.Nc1ncnc2occ(-c3ccc(NC(=O)Nc4cc(C(F)(F)F)ccc4F)cc3)c12 [SB-707548],100
4,NS(=O)(=O)CCc1cccc(Nc2nccc(-c3c(-c4cccc(NC(=O)c5c(F)cccc5F)c4)nn4ccccc34)n2)c1 [GSK336735],99.2
5,O=C(NCCNc1ccnc(Nc2ccc(F)cc2)n1)c1cc2ccccc2s1 [GSK1379874],9
6,CCc1ccnc(/C=C/c2n[nH]c3cc(Sc4ccccc4C(=O)NC)ccc23)c1,99.9
7,CC(C)Oc1ccc2c(-c3ccnc(Nc4ccc(N5CCN(C)CC5)cc4)n3)cnn2n1 [GW696155],30
8,Cc1nnc(-c2ccc3ncc(-c4ccc(S(C)=O)cc4)n3c2)o1 (centres unmarked),6
9,O=C(NCCNc1ccnc(Nc2ccc(F)cc2)n1)Nc1ccccc1F [GSK1379880],0
10,NS(=O)(=O)c1cccc(-c2ccc3ncc(N4CCOCC4)nc3c2)c1 [GSK1535721],12
11,CN(C(=O)c1ccc(-c2cc(-c3c[nH]nc3-c3ccccn3)ccn2)cc1)C1CCOCC1 [GW810083],0
12,O=C(Nc1cccc(-c2nn3ncccc3c2-c2ccnc(Nc3cccc(C(F)(F)F)c3)n2)c1)c1c(F)cccc1F [GSK299495],40
13,Cc1c(Cn2c(C)nn3c(=O)cc(N4CCOC(C)C4)nc23)cccc1C(F)(F)F (centres unmarked) [GSK2344444],11
14,NCC(NC(=O)c1cc(-c2cn[nH]c2)c(-c2ccnc3[nH]ccc23)s1)c1ccccc1.O=C(O)C(F)(F)F.O=C(O)C(F)(F)F (centres unmarked) [GSK1325775],14
15,O=C(NCCCN1CCOCC1)c1cccc(Nc2nccc(Nc3ccc(Oc4ccccc4)cc3)n2)c1 [GW663929],4
16,O=C1NC(=O)C(N2CCc3ccccc32)=C1c1cccc(Cl)c1 [SB-408010],2
17,Fc1ccc(-c2ncn(CCCN3CCOCC3)c2-c2ccccn2)cc1 [SB-211742],0

row,SMILES,%Inh [%]
1,N#Cc1ccc(-c2cc(-c3c[nH]nc3-c3ccccn3)ccn2)cc1 [GW693028],0
2,[2H]C([2H])(c1cccc(C(F)(F)F)c1C)n1ccn2c(=O)nc(N3CCOCC3)cc12 [GSK2336394],3
3,COc1ccc(COc2cc(-n3cnc4ccccc43)sc2C(N)=O)cc1 [GSK1024304],1
4,O=c1cc(N2CCOCC2)nc2n(Cc3cccc(C(F)(F)F)c3)ccn12 [GSK2297543],0
5,COC(=O)Nc1nc2cc(Oc3ccc(NC(=O)Nc4cc(F)ccc4F)cc3)ccc2[nH]1.Cl [GW701424],85
6,CN1c2ccc(CNc3ccc(F)cc3)cc2-c2c(cnn2C)S1(=O)=O,0
7,Cc1ccc(NC(=O)c2ccnc(N3CCN(C)CC3)c2)cc1-c1ccc(C(=O)NCC2CC2)cc1 [GW775604],0
8,COc1ccc(Nc2nccc(N3CCC(NC(=O)Nc4cccc(C(C)=O)c4)C3)n2)cc1 (centres unmarked) [GSK1379731],4
9,Cn1cc(-c2ccc3c(c2)CCN3C(=O)Cc2ccccc2Cl)c2c(N)ncnc21 [GSK2608885],99.8
10,COc1ccc(Nc2nccc(N3CCC(NC(=O)Nc4cc(C)ccc4C)C3)n2)cc1 (centres unmarked) [GSK1379741],1
11,COc1cc2c(cc1OCCN1CCN(C)CC1)ncc1c3ccc(C#N)cc3[nH]c21,0
12,CSc1ccc(-c2cc3ncnc(SCC(=O)O)c3s2)cc1,0
13,Cc1cccc(Cn2ccn3c(=O)cc(N4CCOCC4)nc23)c1 [GSK2297542],0
14,Nc1nc(-c2ccc3c(N)n[nH]c3c2)cc(N2CCCC2)n1 [GSK2227430],0
15,Cc1cccc(-c2nc(Nc3ccc4ncsc4c3)c3ccccc3n2)n1 [GW867588],0
16,CCn1cnc2c(N)ncnc21 [GW345098],13
17,O=C(NOCC1CC1)c1ccc(F)c(F)c1Nc1ccc(I)cc1Cl,1

# Tested on: FRK
# Settings: concentration: 1 μM, replicates: in singlicate; n = 1
row,SMILES,%Inh [%]
1,Fc1ccc(-c2ncn(CCCN3CCOCC3)c2-c2cccnc2)cc1 [SB-211743],0
2,COc1cc2ncn(-c3cc(OCc4sccc4Cl)c(C(N)=O)s3)c2cc1OC [GSK448459],10
3,Cl.Nc1ncnc2occ(-c3ccc(NC(=O)Nc4cc(C(F)(F)F)ccc4F)cc3)c12 [SB-707548],95.7
4,NS(=O)(=O)CCc1cccc(Nc2nccc(-c3c(-c4cccc(NC(=O)c5c(F)cccc5F)c4)nn4ccccc34)n2)c1 [GSK336735],97.2
5,O=C(NCCNc1ccnc(Nc2ccc(F)cc2)n1)c1cc2ccccc2s1 [GSK1379874],6
6,CCc1ccnc(/C=C/c2n[nH]c3cc(Sc4ccccc4C(=O)NC)ccc23)c1,17
7,CC(C)Oc1ccc2c(-c3ccnc(Nc4ccc(N5CCN(C)CC5)cc4)n3)cnn2n1 [GW696155],41
8,Cc1nnc(-c2ccc3ncc(-c4ccc(S(C)=O)cc4)n3c2)o1 (centres unmarked),29
9,O=C(NCCNc1ccnc(Nc2ccc(F)cc2)n1)Nc1ccccc1F [GSK1379880],0
10,NS(=O)(=O)c1cccc(-c2ccc3ncc(N4CCOCC4)nc3c2)c1 [GSK1535721],11
11,CN(C(=O)c1ccc(-c2cc(-c3c[nH]nc3-c3ccccn3)ccn2)cc1)C1CCOCC1 [GW810083],6
12,O=C(Nc1cccc(-c2nn3ncccc3c2-c2ccnc(Nc3cccc(C(F)(F)F)c3)n2)c1)c1c(F)cccc1F [GSK299495],88
13,Cc1c(Cn2c(C)nn3c(=O)cc(N4CCOC(C)C4)nc23)cccc1C(F)(F)F (centres unmarked) [GSK2344444],0
14,NCC(NC(=O)c1cc(-c2cn[nH]c2)c(-c2ccnc3[nH]ccc23)s1)c1ccccc1.O=C(O)C(F)(F)F.O=C(O)C(F)(F)F (centres unmarked) [GSK1325775],0
15,O=C(NCCCN1CCOCC1)c1cccc(Nc2nccc(Nc3ccc(Oc4ccccc4)cc3)n2)c1 [GW663929],48
16,O=C1NC(=O)C(N2CCc3ccccc32)=C1c1cccc(Cl)c1 [SB-408010],0
17,Fc1ccc(-c2ncn(CCCN3CCOCC3)c2-c2ccccn2)cc1 [SB-211742],6

row,SMILES,%Inh [%]
1,N#Cc1ccc(-c2cc(-c3c[nH]nc3-c3ccccn3)ccn2)cc1 [GW693028],25
2,[2H]C([2H])(c1cccc(C(F)(F)F)c1C)n1ccn2c(=O)nc(N3CCOCC3)cc12 [GSK2336394],6
3,COc1ccc(COc2cc(-n3cnc4ccccc43)sc2C(N)=O)cc1 [GSK1024304],0
4,O=c1cc(N2CCOCC2)nc2n(Cc3cccc(C(F)(F)F)c3)ccn12 [GSK2297543],0
5,COC(=O)Nc1nc2cc(Oc3ccc(NC(=O)Nc4cc(F)ccc4F)cc3)ccc2[nH]1.Cl [GW701424],20
6,CN1c2ccc(CNc3ccc(F)cc3)cc2-c2c(cnn2C)S1(=O)=O,1
7,Cc1ccc(NC(=O)c2ccnc(N3CCN(C)CC3)c2)cc1-c1ccc(C(=O)NCC2CC2)cc1 [GW775604],0
8,COc1ccc(Nc2nccc(N3CCC(NC(=O)Nc4cccc(C(C)=O)c4)C3)n2)cc1 (centres unmarked) [GSK1379731],0
9,Cn1cc(-c2ccc3c(c2)CCN3C(=O)Cc2ccccc2Cl)c2c(N)ncnc21 [GSK2608885],97.9
10,COc1ccc(Nc2nccc(N3CCC(NC(=O)Nc4cc(C)ccc4C)C3)n2)cc1 (centres unmarked) [GSK1379741],0
11,COc1cc2c(cc1OCCN1CCN(C)CC1)ncc1c3ccc(C#N)cc3[nH]c21,2
12,CSc1ccc(-c2cc3ncnc(SCC(=O)O)c3s2)cc1,16
13,Cc1cccc(Cn2ccn3c(=O)cc(N4CCOCC4)nc23)c1 [GSK2297542],7
14,Nc1nc(-c2ccc3c(N)n[nH]c3c2)cc(N2CCCC2)n1 [GSK2227430],0
15,Cc1cccc(-c2nc(Nc3ccc4ncsc4c3)c3ccccc3n2)n1 [GW867588],0
16,CCn1cnc2c(N)ncnc21 [GW345098],10
17,O=C(NOCC1CC1)c1ccc(F)c(F)c1Nc1ccc(I)cc1Cl,0
